± gives the standard deviation.

The subject of test [1] is MILI (PIWIL2) piRISC loaded with L1MC piRNA (26 nt). The test is described as follows: pre-steady-state target cleavage rate (min^-1); guide: L1MC piRNA 5'p-UAACUAAAUACUAUGCAAGCUGUAGG; higher = faster piRNA-guided slicing of the target. In a few lines: (§1)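 The pre-steady-state cleavage rate was obtained by Cleave-'n-Seq with a burst-and-steady-state fit. A transcribed, DNA-blocked target RNA library (0.1 nM) was mixed with 1 nM active affinity-purified piRISC carrying one synthetic guide, with or without 500 nM GTSF1 partner protein, in HEPES–potassium acetate buffer at 33 °C for 0–8 or 0–960 min. Uncleaved targets were sequenced and normalised to depth and to weakly complementary targets, with three trials pooled and k3 capped at 0.0001 min^-1.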

Test [2] has as its system EfPiwi piRISC loaded with L1MC piRNA (26 nt). Nature of the test: pre-steady-state target cleavage rate (min^-1); auxiliary factor: 500 nM Ephydatia muelleri Gtsf1; guide: L1MC piRNA 5'p-UAACUAAAUACUAUGCAAGCUGUAGG; MIWI and MILI are mouse PIWI proteins and EfPiwi is from a freshwater sponge; tags in brackets are library labels; higher = faster piRNA-guided slicing of the target. In a few lines: as §1
The mark [3] stands for this setting: auxiliary factor: 500 nM mouse GTSF1.
The mark [4] stands for this setting: auxiliary factor: none (no GTSF1).

In the case of UCCUGGUACAGCUAGCAUAGUAUUUAGUAA, the “pre-steady-state target cleavage rate” value in test [1] (setting [3]) came to 0.201 ± 0.022; in test [1] (setting [4]), 0.00371 ± 0.0023; in test [2], 0.00365 ± 0.0021.
In the same order, the values of UCCUGGAACAGGUUGCAAAGUAUUUAGUUA are 0.144 ± 0.013, 0.00884 ± 0.003 and 0.0118 ± 0.0039.
In the same order, the values of UCCUCCUAGUCCUUGCAUAGUAUUUAGUAA are 0.102 ± 0.018, 0.0027 ± 0.0023 and 0.00549 ± 0.0034.
Take UCCUGGAUCAGCUUGCAUAGUAAAUAGUUA: the “pre-steady-state target cleavage rate” value in test [1] (setting [3]) worked out at 0.171 ± 0.024; in test [1] (setting [4]), 0.00496 ± 0.0026; in test [2] it was 0.00673 ± 0.0027.
In the case of UCCUGCUUACAGCUUGCAUAGUAUUUAGUUA, the “pre-steady-state target cleavage rate” value came to 0.451 ± 0.043 in test [1] (setting [3]), 0.0088 ± 0.0032 in test [1] (setting [4]) and 0.0638 ± 0.015 in test [2].
The matching figures for UCCUGGAUGAGCUUGCAUAGUAUUUGGUUA: 0.203 ± 0.025, 0.00663 ± 0.0031 and 0.00713 ± 0.002.
The matching figures for UCCUCCUACUGCUUGCAUAGUAUUUUGUUA: 0.0977 ± 0.016, 0.00448 ± 0.0018 and 0.0111 ± 0.0044.
As to UCCUGGAACAGCUCUGCAUAGUAUUUAGUUA, the “pre-steady-state target cleavage rate” value came to 0.268 ± 0.012 in test [1] (setting [3]), 0.00871 ± 0.0031 in test [1] (setting [4]) and 0.0165 ± 0.005 in test [2].
The matching figures for UCCUGGAUCAGGUUGCAUAGUUUUUAGUUA: 0.023 ± 0.0088, 0.00644 ± 0.0022 and 0.00481 ± 0.0024.
As to UCCUCCUACAGCUUGCUUAGUAAUUAGUUA, the entries for the “pre-steady-state target cleavage rate” value in test [1] (setting [3]), in test [1] (setting [4]) and in test [2] were 0.24 ± 0.015, 0.00424 ± 0.0021 and 0.0113 ± 0.0049, respectively.
Turning to UCCUGCUACAGCUUCGAUAGUAUUUAGUUA, the entries for the “pre-steady-state target cleavage rate” value in test [1] (setting [3]), in test [1] (setting [4]) and in test [2] were 0.253 ± 0.02, 0.00716 ± 0.002 and 0.00756 ± 0.0026, respectively.
With UCCUGGAUGAGCUUGCAUAGUAUUAUAGUUA, the “pre-steady-state target cleavage rate” value in test [1] (setting [3]) amounted to 0.185 ± 0.022; in test [1] (setting [4]), 0.00494 ± 0.0026; in test [2], 0.0159 ± 0.0056.
The matching figures for UCCUGGUACAGCUUGCAUAGUAUUUUCUAA: 0.0489 ± 0.017, 0.00383 ± 0.0034 and 0.0055 ± 0.0029.
The matching figures for “UCCUGGAUGUCCUUGCAUAGUAUUUAGUUG [g2:g19:cont:t1G]”: 0.0765 ± 0.0096, 0.00821 ± 0.002 and 0.00478 ± 0.0018.
In the same order, the values of UCCUCCUACUGCUAGCAUAGUAUUUAGUUA are 0.232 ± 0.015, 0.006 ± 0.0021 and 0.0131 ± 0.004.
For UCCUGGAUCAGCUUAGCAUAGUAUUUAGUUA, the “pre-steady-state target cleavage rate” value in test [1] (setting [3]) came to 0.232 ± 0.018; in test [1] (setting [4]), 0.00685 ± 0.0027; in test [2], 0.0874 ± 0.019.
As for UCCUGGAUCAGCAUGCAUAGUAUUUAGAAA, the “pre-steady-state target cleavage rate” value amounted to 0.126 ± 0.018 in test [1] (setting [3]), 0.0038 ± 0.0026 in test [1] (setting [4]) and 0.00356 ± 0.0021 in test [2].
Turning to UCCUCCUACAGCUAGCAUAGUAAUUAGUUA, the “pre-steady-state target cleavage rate” value in test [1] (setting [3]) is 0.159 ± 0.022; in test [1] (setting [4]), 0.00372 ± 0.0022; in test [2] it was 0.00535 ± 0.002.
The matching figures for UCCUGGUACAGCUAGCAUAGUAAUUAGUUA: 0.236 ± 0.041, 0.00483 ± 0.0027 and 0.00407 ± 0.0023.
With UCCUGGAUCAGCUUGCAUACUAUUUAGUUA, the “pre-steady-state target cleavage rate” value is 0.0716 ± 0.011 in test [1] (setting [3]), 0.0037 ± 0.0021 in test [1] (setting [4]) and 0.0114 ± 0.0021 in test [2].
The matching figures for UCCUCCUAGAGCUAGCAUAGUAUUUAGUUA: 0.218 ± 0.015, 0.00391 ± 0.0022 and 0.0136 ± 0.0043.
As to UCCUCGAACAGCUUGCAUAGUAUUUAGUUA, the “pre-steady-state target cleavage rate” value is 0.3 ± 0.017 in test [1] (setting [3]), 0.00922 ± 0.0026 in test [1] (setting [4]) and 0.198 ± 0.038 in test [2].
Turning to UCCUGGAAUCAGCUUGCAUAGUAUUUAGUUA, the “pre-steady-state target cleavage rate” value came to 0.278 ± 0.021 in test [1] (setting [3]), 0.016 ± 0.0034 in test [1] (setting [4]) and 0.0198 ± 0.0068 in test [2].
For UCCUCCUACAUCUUGCAUAGUAUUUAGUUA, the “pre-steady-state target cleavage rate” value in test [1] (setting [3]) was 0.277 ± 0.02; in test [1] (setting [4]), 0.00791 ± 0.0022; in test [2], 0.0662 ± 0.02.
In the same order, the values of UCCUGGAUGAGCUGCAUAGUAUUUAGUUA are 0.101 ± 0.013, 0.00501 ± 0.0028 and 0.00786 ± 0.0028.
In the same order, the values of UCCUGGUACAGGUUGCUUAGUAUUUAGUUA are 0.328 ± 0.022, 0.0176 ± 0.0042 and 0.00576 ± 0.003.
In the same order, the values of UCCUGCUACUAGCUUGCAUAGUAUUUAGUUA are 0.176 ± 0.022, 0.0074 ± 0.0023 and 0.00699 ± 0.0025.
With UCCUGCUAGAGCUUGCAUUGUAUUUAGUUA, the “pre-steady-state target cleavage rate” value in test [1] (setting [3]) came to 0.219 ± 0.018; in test [1] (setting [4]), 0.0097 ± 0.0023; in test [2], 0.00751 ± 0.0022.
The matching figures for UCCUGGAUGUGCCUUGCAUAGUAUUUAGUUA: 0.111 ± 0.022, 0.00996 ± 0.0032 and 0.0886 ± 0.031.
For UCCUCCUAGCAGCUUGCAUAGUAUUUAGUUA, the “pre-steady-state target cleavage rate” value in test [1] (setting [3]) came to 0.295 ± 0.018; in test [1] (setting [4]), 0.011 ± 0.0028; in test [2], 0.0339 ± 0.0083.
The matching figures for UCCUGGAUGUCGUGUGCAUAGUAUUUAGUUA: 0.102 ± 0.015, 0.00602 ± 0.0035 and 0.0038 ± 0.0033.
With UCCUCCUACAGCUAGCAUACUAUUUAGUUA, the “pre-steady-state target cleavage rate” value is 0.0706 ± 0.011 in test [1] (setting [3]), 0.0031 ± 0.0022 in test [1] (setting [4]) and 0.00634 ± 0.002 in test [2].
In the same order, the values of UCCUGCUACAGGAUGCAUAGUAUUUAGUUA are 0.271 ± 0.0083, 0.00941 ± 0.0024 and 0.0191 ± 0.0043.
On to UCCUGCUACAUCUUGCAUAGUAUUUAGUUA, for which the entries for the “pre-steady-state target cleavage rate” value in test [1] (setting [3]), in test [1] (setting [4]) and in test [2] were 0.239 ± 0.02, 0.0095 ± 0.0022 and 0.0423 ± 0.014, respectively.
In the same order, the values of UCCUGGUACAGGCUUGCAUAGUAUUUAGUUA are 0.203 ± 0.026, 0.0131 ± 0.0043 and 0.00759 ± 0.0028.
In the same order, the values of UCCUGGAUGUGCUCUGCAUAGUAUUUAGUUA are 0.137 ± 0.015, 0.0108 ± 0.0039 and 0.00925 ± 0.0031.
For UCCUGCUACAGCAUGCAUAGUAUAUAGUUA, the “pre-steady-state target cleavage rate” value in test [1] (setting [3]) came to 0.284 ± 0.03; in test [1] (setting [4]) it was 0.0054 ± 0.0024; in test [2], 0.00599 ± 0.0029.
The matching figures for UCCUGCUACAGCUUGUCAUAGUAUUUAGUUA: 0.211 ± 0.021, 0.00341 ± 0.0028 and 0.0131 ± 0.0037.
UCCUGCUACAGCUUGCAAGUAUUUAGUUA: the “pre-steady-state target cleavage rate” value stood at 0.138 ± 0.017 in test [1] (setting [3]), 0.00374 ± 0.0027 in test [1] (setting [4]) and 0.00614 ± 0.0027 in test [2].
Turning to UCCUCCUACACCUUGCAUAGUAUUUAGUAA, the “pre-steady-state target cleavage rate” value in test [1] (setting [3]) came out at 0.226 ± 0.037; in test [1] (setting [4]), 0.0033 ± 0.0026; in test [2], 0.00625 ± 0.003.
The matching figures for “UCCUGGAACAGCUUGCAUAGUAUUUAGUUC [g2:g23:cont:t1C]”: 0.191 ± 0.024, 0.00602 ± 0.0018 and 0.00959 ± 0.0037.
The matching figures for UCCUCCUACAGCUUGCAUAGUAUAUUGUUA: 0.128 ± 0.019, 0.00269 ± 0.0025 and 0.00489 ± 0.003.
As to UCCUGGUACAGCAUGCAUUGUAUUUAGUUA, the “pre-steady-state target cleavage rate” value came to 0.167 ± 0.016 in test [1] (setting [3]), 0.0119 ± 0.0038 in test [1] (setting [4]) and 0.00628 ± 0.0022 in test [2].
The matching figures for UCCUGGAUCAGCUUGCAUAAUAUUUAGUUA: 0.253 ± 0.031, 0.00396 ± 0.0026 and 0.0108 ± 0.0031.
As to UCCUGGAACAGCUUGCAUUGUAUUUAGUUA, the “pre-steady-state target cleavage rate” value in test [1] (setting [3]) came to 0.18 ± 0.014; in test [1] (setting [4]), 0.00894 ± 0.0026; in test [2], 0.00926 ± 0.0026.
Take UCCUCCUACAGCUCGCAUAGUAUUUAGUUA: the “pre-steady-state target cleavage rate” value was found to be 0.288 ± 0.019 in test [1] (setting [3]), 0.0109 ± 0.0027 in test [1] (setting [4]) and 0.0845 ± 0.019 in test [2].

These data come from the supplement of paper PMC10338343.
